# Source: PubChem BioAssay
# Calls of active or inactive are those of the source.
# Assays:
# [1] = target: Albumin (Bos taurus) (UniProt P02769); experiment: compounds binding labelled BSA control protein – biochemical, small-molecule microarray, Alexa647 label, 635/667 nm fluorescence, artefact control for SMM control protein annotation, profiling panel (AID 1118); settings: BSA-A647 binding, fluorescence 635 nm, higher = more signal;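 further: score merges 667 nm emission intensity and signal-to-noise per printed compound spot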
# [2] = probe aXIP binding to arrayed compounds – biochemical, NeuroSMM set, 635/667 nm fluorescence, primary screen (AID 1119); settings: small-molecule microarray, higher = more signal, called active from +8 up or from −8 down;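 further: probe is the protein aXip251-270 applied at 1 µg/mL to compound-printed slides; binding of probe to printed compounds measured as 667 nm fluorescence plus signal to noise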
# [3] = probe aNOTCH3 binding on compound microarray – biochemical, small-molecule microarray, 635/667 nm fluorescence, primary screen (AID 1120); settings: higher = more signal;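 further: probe is a biotin-tagged antibody raised against NOTCH3 rather than NOTCH3 protein; score merges spot fluorescence near 667 nm with spot signal to noise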
# [4] = probe aNOTCH2 binding on compound microarray – biochemical, small-molecule microarray, 635/667 nm fluorescence, primary screen (AID 1121); settings: higher = more signal;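 further: score merges feature fluorescence read at 667 nm with its signal to noise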
# [5] = target: Carbonic anhydrase 2 (Homo sapiens) (UniProt P00918); experiment: compounds binding carbonic anhydrase 2 – biochemical, small-molecule microarray, Alexa647-labelled CAII, profiling panel (AID 1122); settings: CAII-A647 binding fluorescence, higher = more signal
# [6] = COS7 lysate on small-molecule microarray, probe aHis, 635 nm (AID 1123); settings: COS7 cell lysate, fluorescence, higher = more signal;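 further: z-score combines 667nm fluorescence intensity with signal-to-noise per printed compound spot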
# [7] = probe aLAP1 signal on lysate-treated microarray – cell lysate, small-molecule microarray, COS7 lysate, primary screen (AID 1124); settings: probe aLAP1, fluorescence, higher = more signal;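 further: lysate comes from COS7 cells expressing LAP1 and is applied at 0.3 µg/mL; score merges spot fluorescence near 667 nm with signal-to-noise over triplicate slides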
# [8] = system: Sam68 (KHDRBS1); experiment: compounds binding KHDRBS1 protein – biochemical, small-molecule microarray, 635 nm fluorescence, primary screen (AID 1125); settings: higher = more signal;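 further: score merges 667 nm channel intensity with signal to noise over triplicate slides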
# [9] = system: Chordin-like protein 2 (CHRDL2); experiment: compounds binding chordin-like 2 – biochemical, small-molecule microarray, 635 nm fluorescence, primary screen (AID 1126); settings: fluorescence 635 nm, higher = more signal;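 further: printed compound slides probed with Chrdl2 protein at 4 µg/mL for 1 h at 4 C; score merges 667 nm emission intensity with signal to noise over three replicate slides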
# [10] = target: Concanavalin-A (Canavalia ensiformis) (UniProt P02866); experiment: compounds binding concanavalin A lectin – biochemical, small-molecule microarray, Alexa647 label, 635 nm, artefact control for SMM control protein annotation, primary screen (AID 1127); settings: ConA-A647 binding fluorescence, higher = more signal;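 further: z combines 667 nm emission intensity with signal-to-noise across three replicate slides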
# Sequence of Concanavalin-A (Canavalia ensiformis) (P02866 whole entry, looked up): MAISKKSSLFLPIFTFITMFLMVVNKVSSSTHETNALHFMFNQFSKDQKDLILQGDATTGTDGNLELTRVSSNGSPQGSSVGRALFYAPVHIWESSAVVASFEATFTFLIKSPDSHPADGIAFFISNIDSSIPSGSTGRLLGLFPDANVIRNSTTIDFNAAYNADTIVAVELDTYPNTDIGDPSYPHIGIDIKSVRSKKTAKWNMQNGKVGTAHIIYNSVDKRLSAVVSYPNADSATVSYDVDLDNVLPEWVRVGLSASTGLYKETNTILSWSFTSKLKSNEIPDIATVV
# Sequence of Albumin (Bos taurus) (P02769 whole entry, looked up): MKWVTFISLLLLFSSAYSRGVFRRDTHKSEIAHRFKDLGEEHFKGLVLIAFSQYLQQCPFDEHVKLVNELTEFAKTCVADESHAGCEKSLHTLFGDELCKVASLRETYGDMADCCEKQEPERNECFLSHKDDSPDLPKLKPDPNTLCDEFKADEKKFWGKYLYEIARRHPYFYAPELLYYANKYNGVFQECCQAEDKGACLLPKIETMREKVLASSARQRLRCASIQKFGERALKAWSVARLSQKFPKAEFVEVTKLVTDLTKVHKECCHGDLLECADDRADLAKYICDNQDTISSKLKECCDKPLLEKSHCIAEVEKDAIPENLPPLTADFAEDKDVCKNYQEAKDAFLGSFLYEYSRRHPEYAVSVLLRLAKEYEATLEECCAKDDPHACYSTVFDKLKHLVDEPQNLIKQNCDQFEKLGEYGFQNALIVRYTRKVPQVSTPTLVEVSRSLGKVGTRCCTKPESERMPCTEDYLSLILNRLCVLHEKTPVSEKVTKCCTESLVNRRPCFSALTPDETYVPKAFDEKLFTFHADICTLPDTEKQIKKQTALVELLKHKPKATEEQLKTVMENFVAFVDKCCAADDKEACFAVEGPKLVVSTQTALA
Compound,composite z-score [1],composite Z-score [2],composite z-score [3],composite z-score [4],composite z-score [5],composite z-score [6],composite z-score [7],composite z-score [8],composite z-score [9],composite z-score [10]
CCOC(=CC(=O)OC)CC(O)c1cccc(Cl)c1 (stereo not given),0.451,-0.114 (inactive),-0.17,-0.176,0.606,1.47,0.49,0.505,-1.42,0.0032
O=C(O)[C@H]1C[C@H]2C(=O)N3CCC[C@H]3C(=O)N2[C@H]1c1cccc(OCCO)c1,-0.698,0.223 (inactive),-0.124,-0.115,0.525,1.21,-0.332,0.833,0.996,0.942
CCOC(=O)C[C@H]1[C@H](OC(=O)c2ccc(-c3ccccc3)cc2)[C@@H](NC(=O)C2CCCCC2)c2cc(OCCCO)ccc2N1C(=O)c1ccccc1,0.236,-0.6 (inactive),0.172,-0.152,0.0455,0.92,0.0846,0.957,0.372,0.949
Cc1ccc(S[C@]2(C(=O)NCCN3CCOCC3)CC(=O)N(Cc3ccccc3C(F)(F)F)[C@@H]2c2ccc(CO)cc2I)cc1,0.274,0.139 (inactive),-0.171,-0.131,0.371,0.702,0.23,0.397,-0.777,-0.278
O=C1c2ccccc2[C@](Cc2ccccc2I)(C(=O)NCc2ccccc2)[C@H](c2ccc(CO)cc2)N1C1CCCCC1,0.861,0.534 (inactive),0.16,-0.0997,0.601,1.21,0.576,1.12,0.271,1.23
CCCC[C@@H]1C[C@H]1[C@@H](NC(=O)c1cccnc1)c1ccc(-c2ccccc2)cc1,-0.294,-0.0683 (inactive),-0.306,-0.174,-0.357,0.208,-0.193,-0.0982,-1.56,-0.633
CC(C)(C)OC(=O)CC[C@]1(C(=O)NCCN2CCOCC2)N=C(c2ccc(OCCCO)cc2)O[C@H]1c1ccccc1N=[N+]=[N-],0.942,0.489 (inactive),0.286,0.0684,0.82,3.05,1.22,1.31,0.186,0.373
C=CCN1C(=O)[C@@]2(O[C@@H](CCn3cc([C@H](O)c4ccccc4)nn3)[C@H]([Si](C)(C)c3ccc(OC)cc3)[C@H]2C)c2ccccc21,0.205,0.363 (inactive),0.221,-0.151,0.499,0.422,0.572,1.08,0.333,1.01
CC(C)(C)OC(=O)CC[C@@]1(C(=O)O)N=C(c2ccc(OCCCO)cc2)O[C@@H]1c1ccccc1,0.273,-0.204 (inactive),-0.1,-0.0037,0.824,1.98,-0.021,0.721,-0.811,0.335
COc1c(C)cc(-c2cc3c(c(Cc4ccccc4)n2)[Si](C(C)C)(C(C)C)OC3)cc1C,0.0401,-0.014 (inactive),-0.0881,-0.0907,-0.143,0.0246,-0.269,0.0189,0.198,0.0652
CCOc1cc(C(O)C2C=CC3C(=O)N(C)C(=O)C3N2N2CCCCC2)ccc1O (stereo not given),0.534,0.293 (inactive),0.135,-0.0106,0.709,0.733,0.14,0.0667,0.278,0.852
COC(=O)[C@@]1(Cc2ccccc2)[C@H]2c3cc(C(=O)N4CCCC4)[nH]c3C[C@H]2CN1C(=O)c1ccccc1,0.5,-0.37 (inactive),0.0203,0.111,0.722,3.51,0.341,-1.81,-0.782,-1.15
O=C(CS)NCCCCCCNC(=O)[C@H]1C[C@H]2C(=O)N[C@@H](Cc3ccccc3)C(=O)N2[C@H]1c1cccc(OCCO)c1,-0.428,0.131 (inactive),0.605,-0.084,0.684,2.21,0.519,1.29,1.24,0.892
COCC(=C=CC[C@H](O)c1cccc(OCCO)c1)C[C@H](O)c1ccccn1,0.0722,-0.0402 (inactive),-0.004,-0.145,0.778,3.79,0.369,0.52,-0.0575,0.102
COc1cc2c(cc1O)C(C)N(Cc1cc3c(cc1Br)OCO3)CC2 (stereo not given),-0.0769,2.1 (inactive),-0.119,-0.0924,0.887,0.578,0.349,-0.309,-0.55,-0.251
C=C1C2CC3C(=C4C(CO[C@@H]4[C@H]4CCCN4S(=O)(=O)c4ccccc4[N+](=O)[O-])C4C(=O)N(C)C(=O)C34)CC2C(=O)N1C (stereo not given in full),0.873,0.79 (inactive),0.0897,-0.078,0.155,0.5,-0.0918,-0.184,0.0301,0.131
CCOC(=O)C[C@H]1[C@H](OC(=O)c2ccc(-c3ccccc3)cc2)[C@@H](NC(=O)c2ccc3ccccc3n2)c2cc(OCCCO)ccc2N1C(=O)c1ccccc1,0.58,-0.202 (inactive),0.0916,-0.0613,0.14,0.554,0.0488,1.25,0.423,1.04
